PubChem BioAssay AID485314 (National Center for Advancing Translational Sciences (NCATS), 2010)
“And” between values parts separate entries of the source, which are not always exact repeats. Identical values can stand only once. Screen size: about 340,000 compounds; about 4,500 (1.3%) were called active. Entries that show only a call come without a potency. About 5% were inconclusive and are not listed. The call rests on the fitted dose curve; in most records, active means well fitted inhibition curve with a large enough effect; inconclusive means small, poorly fitted or top-dose-only effect, or another doubt; inactive means no such curve, though single readings can be large or run the other way. For the sample, actives were picked, then their nearest neighbours and some compounds at random.

Biological target: DNA polymerase beta (Homo sapiens) (UniProt P06746)
Experiment: qHTS Assay for Inhibitors of DNA Polymerase Beta
Details: Pol beta primer extension/strand displacement, fluorescence kinetic; series mostly up to 114 µM
Method in brief: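 Curves were derived by four-parameter Hill fits of normalized qHTS data. The kinetic fluorescent primer-extension read was taken at 0 and 10 min after 50 nM substrate, following a 15 min room-temperature preincubation of 10 nM enzyme with compounds.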
Potency means the concentration at half of the fitted maximal effect.

SMILES | Potency
CC1(C)Cc2c(C#N)c(SCc3nc4ccccc4[nH]3)nc(N3CCOCC3)c2CO1 | inactive
Cc1ccc2nc(-c3ccncc3)cc(C(=O)Nc3ccc(OC(F)F)cc3)c2c1 | 8.91 µM (active)
COc1cccc(NC(=O)Nc2ccc3c(c2)N(C)C(=O)c2ccccc2S3)c1 | inactive
O=C(O)c1cc(Cl)c(Cl)cc1C(=O)Nc1cccc2ncccc12 | inactive
O=C(CSc1nccn1Cc1ccc(F)cc1)NCc1ccccc1 | inactive
CCc1nnc(SCC(=O)Nc2cc(OC)ccc2OC)nc1CC | inactive
CC1=Nc2cc(C(=O)NCc3ccc(C)cc3)ccc2Sc2ccc(Cl)cc21 | inactive
COc1ccc(/C=C2\SC(=S)N(CCC(=O)Nc3cccc(C(=O)O)c3)C2=O)cc1OC | 70.8 µM (active)
Cn1c(=O)c2c(-c3ccccc3Br)n(Cc3ccccc3)cc2n(C)c1=O | inactive
Cc1ccccc1CCNC(=O)C1CCN(c2nc3ccccc3nc2C(F)(F)F)CC1 | inactive
CC(C)c1ccc2c(c1)c(SC(C)(C)C)c(CC(C)(C)C(=O)O)n2Cc1ccc(Cl)cc1 | 50.1 µM (active) and 31.6 µM (active)
COc1ccc(NC(=O)c2cnc(NS(=O)(=O)c3ccccc3)nc2)cc1 | inactive
CCc1nc(Nc2ccc(NC(C)=O)cc2)c2oc3ccccc3c2n1 | inactive
O=C(COc1ccccc1)OCc1cc(=O)n2nc(-c3cccs3)sc2n1 | 31.6 µM (active)
Cc1nc(SCCOc2ccc(Cl)cc2)[nH]c(=O)c1Cc1ccccc1 | inactive
CC(/C=N/NC(=O)c1cc(-c2ccc3ccccc3c2)n[nH]1)=C\c1ccco1 | 12.6 µM (active)
CCC(C)Nc1oc(-c2ccc(COc3ccc(Cl)cc3)o2)nc1C#N (configuration not stated) | inactive
O=C(Nc1nnc(C2CC(=O)N(c3ccc(Cl)cc3)C2)s1)c1ccco1 (configuration not stated) | inactive
Cc1ccccc1-c1nc(CS(=O)(=O)CC(=O)Nc2cc(Cl)cc(Cl)c2)c(C)o1 | inactive
CCOC(=O)C1CCN(c2ncnc3c2c(-c2ccccc2)cn3-c2cccc(C)c2)CC1 | inactive
CC(C)c1ccc(NC(=O)c2ccc3c(O)c(S(=O)(=O)c4ccccc4)c(=O)[nH]c3c2)cc1 | inactive

SMILES | Potency
O=C(Nc1ccc(C(=O)N2CCCCC2)cc1)c1cccc([N+](=O)[O-])c1 | inactive
O=C(NCc1ccccn1)c1ccc2nc(-c3ccco3)c(-c3ccco3)nc2c1 | 3.16 µM (active)
NC(=O)CCN1CCN(S(=O)(=O)/C=C/c2ccccc2)CC1 | inactive
CC(=O)c1cccc(Nc2ccc3cc(S(=O)(=O)N4CCC(C)CC4)ccc3n2)c1 | inactive
O=C(NCc1ccc2c(c1)CCN2C(=O)c1ccccc1)Nc1cc(F)ccc1F | inactive
O=C(NCCCO)C(=O)Nc1c2c(nn1-c1ccc(F)cc1)CSC2 | inactive
Cc1ccc2cccc(NC(=O)C(C)Oc3ccc(C)c(C)c3)c2n1 (configuration not stated) | inactive
COc1cccc(NC(=O)CSC2=Nc3ccccc3C3=NC(CC(=O)NC4CCCCC4)C(=O)N23)c1 (configuration not stated) | inactive
Cc1ccc(C)c(NC(=O)CSC2=Nc3ccccc3N=C(c3ccc(F)cc3)C2)c1 | inactive
CCc1cccc(C)c1NC(=O)CSc1nnc(-c2ccco2)n1N | inactive
O=C(Nc1nnc(Cc2ccc(Cl)cc2)s1)c1ccncc1 | inactive
COc1cccc(-c2nc(CS(=O)(=O)CC(=O)N3CCN(c4cc(C)ccc4C)CC3)c(C)o2)c1 | inactive
CCC(C)NC(=O)CSC1=Nc2ccccc2C2=NC(CCC(=O)NCc3ccco3)C(=O)N12 (configuration not stated) | inactive
CCOC(=O)c1ccc(NC(=O)Cc2cccs2)cc1 | inactive
COc1ccc(-c2nc3c(c(SCC(=O)Nc4ccc(C(=O)O)cc4)n2)Cc2ccccc2O3)cc1 | 2.24 µM (active)
CCc1ccc(N(CC)C(=O)CCn2cnc3onc(-c4ccc(F)cc4)c3c2=O)cc1 | inactive
Cc1ccc(NC(=O)CSc2nc(CSc3ccc(C)cc3)cc(=O)[nH]2)cc1 | inactive
CC(C)c1nc2oc3c(N4CCN(C)CC4)ncnc3c2c2c1CCC2 | 12.6 µM (active)
Cc1ccccc1CNC(=O)CCCn1nc(C)c2sc3ccccc3c2c1=O | inactive
CCc1nnc(NS(=O)(=O)c2ccc(NC(=S)NC(=O)c3cccs3)cc2)s1 | inactive
CC(=O)c1ccc(NC(=O)CSc2nc(-c3ccccc3F)nc3c2c(=O)n(C)c(=O)n3C)cc1 | inactive

SMILES | Potency
COc1ccc(CC(=O)Nc2nnc3n2CCS3)cc1OC | inactive
O=C(c1ccc(O)cc1)c1ccc(C(=O)O)c(C(=O)O)c1 | 35.5 µM (active)
Cc1cccc(-n2ccnc2SCC(=O)Nc2cccc3ccccc23)c1C | inactive
CCOc1ccccc1C(=O)NC1(C(F)(F)F)C(=O)Nc2c1c(=O)[nH]c(=O)n2-c1ccc(F)cc1 (configuration not stated) | inactive
CC(Nc1ccc(-c2nc(-c3ccco3)no2)cc1[N+](=O)[O-])c1ccccc1 (configuration not stated) | 20 µM (active)
Cc1cc(C(=O)OCC(=O)N2c3ccccc3NC(=O)C2(C)C)c(C)n1-c1ccccc1 | inactive
CCc1ccccc1NC(=O)Cn1c(=O)n(-c2cccc(C)c2)c(=O)c2c1c1cc(OC)ccc1n2C | inactive
CC1Cc2cc(S(=O)(=O)CCC(=O)NCc3ccc(Cl)cc3)ccc2N1C(=O)C1CC1 (configuration not stated) | inactive
CCOC(=O)C1=C(CC)Nc2ccccc2N=C1N | inactive
CCCNC(=S)N1CCCC(c2nc3ccccc3[nH]2)C1 (configuration not stated) | inactive
COc1cccc(-n2cc(C(=O)NCc3cccc(Cl)c3)c3ccccc3c2=O)c1 | inactive
CCOc1ccc2[nH]c(C(=O)N/N=C/c3cccc(OC)c3OC)cc2c1 | inactive
O=C(CS(=O)(=O)c1cccc2nsnc12)N1CCN(c2cccc(Cl)c2)CC1 | inactive
CSCCC(NC(=O)c1ccco1)C(=O)OCC(=O)Nc1ncc(Cl)c(C)c1Cl (configuration not stated) | inactive
Cc1cccc(C(C)C)c1NC(=O)C(NS(=O)(=O)c1cccc2nsnc12)c1ccccc1 (configuration not stated) | inactive
CCOC(=O)CCCNC(=O)COC(=O)/C=C/c1ccc2c(c1)OCO2 | inactive
COc1c(O)cc2oc(-c3ccc(O)c(O)c3)cc(=O)c2c1O | 6.31 µM (active)
O=C(CN1CCSc2ccccc21)N1CCN(c2ccccc2)CC1 | inactive
COc1ccc(C(=O)/C=C/c2ccc(OC3CSC3)cc2)cc1 | inactive
CCOC(=O)c1ccc(S(=O)(=O)N(CCO)Cc2cc3cc(OC)c(OC)cc3[nH]c2=O)cc1 | inactive
